mHTT CaM bind – mHTT-calmodulin interaction abrogation; P42858; AlphaScreen His-mHTT/GST-CaM binding, luminescence; inhibition, % at 15 µM; 3.6% of 190,000 active;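 also: 0% = both proteins with DMSO and 100% = one protein alone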
Pf apPOL inh – Pf-apPOL DNA polymerase inhibition. Recombinant Pf-apPOL, molecular beacon fluorescence, 1.5 h. inhibition, % at 10 µM. AID 1794808. 0.25% of 210,000 active
Numbers without * were called inactive; . = no result given. Sampled rows, rich in hits. Any-hit rate of the full collection: about 3.5%. Rule as the data show it: active = inhibition above about 50%; inactive = the rest.

SMILES | mHTT CaM bind | Pf apPOL inh
Cc1ccc(S(=O)(=O)N=C2C=C(Nc3cccc(C)c3)C(=O)c3ccccc32)cc1 | 82* | -2
c1coc(-c2nccs2)c1 | . | 2
Cc1ccc(N2CCN(C(=O)COc3ccc(Cl)cc3)C(C)C2=O)c(C)c1 (stereo unspecified) | 18 | -6
COc1cccc(NC(=O)N2CCCc3ccccc32)c1 | . | -11
Cc1[nH]n(-c2ccc([N+](=O)[O-])cc2)c(=O)c1C=NC(C)(C)C | -1 | 0
COc1ccccc1/C=C1/SC(=Nc2ccccc2Cl)NC1=O | 20 | -2
CCCCCCCCCS(=O)(=O)c1nc(N)n[nH]1 | -7 | .
CC(N)=Nc1sc2c(c1C#N)CCCC2 | -4 | -4
O=C(c1cccc(CN2C(=O)C3CCCN3C(=O)c3ccccc32)c1)N1CCCC1 (stereo unspecified) | -2 | -3
NCCc1c(-c2cccs2)[nH]c2ccccc12 | 88* | -6
O=C(NCCN1CCN(C(=O)c2ccccc2Cl)CC1)c1ccsc1 | -13 | 0
COC(=O)c1ccc(NC(=O)C(=O)NCc2ccc3c(c2)OCO3)cc1 | -12 | -3
CC12CCC(CC1N)C2 (stereo unspecified) | 54* | 22
COc1ccccc1C(CC(=O)N1CCCC1)c1ccc2c(c1)OCO2 (stereo unspecified) | 6 | 2
O=C(CC1Sc2ccccc2NC1=O)NC1CC2CCC1C2 (stereo unspecified) | -3 | -6
CCCN1C(=O)C2CCC(=O)N2c2ccc(C(=O)NCCCOC)cc21 (stereo unspecified) | -1 | -4
COc1ccc(-c2ccc(CN3C(C(C)C)C(=O)N(Cc4cn(CCC5OCCCO5)nn4)CCS3(=O)=O)cc2)cn1 (stereo unspecified) | 50* | -16
O=C(CSc1cn(Cc2ccc(Cl)cc2)c2ccccc12)NCc1ccco1 | 54* | -2
CCOc1ccc2c(c1)OC(=Cc1cc(Br)ccc1OC)C2=O | 7 | -5
O=S(=O)(NC1CCCCC1)c1ccc2[nH]c3c(c2c1)CCCCC3 | 95* | -3
COc1ccc(NC(=O)CSc2nc3ccccc3o2)c([N+](=O)[O-])c1 | 11 | -6
O=C(NCC(=O)N1CCC(c2noc(-c3ccccc3)n2)CC1)c1ccco1 | -5 | -3
CC(C)(C)OC(=O)NC(C(=O)O)C1CCOCC1 (stereo unspecified) | -8 | -1
CCCCCCNC(=O)C(NC(=O)c1ccccc1)C12CC3CC(CC(C3)C1)C2 (stereo unspecified) | -3 | -3
O=C1Nc2cc(C(=O)N3CCN(c4cccc(Cl)c4)CC3)ccc2N2CCCCC12 (stereo unspecified) | 93* | 2
SMILES | mHTT CaM bind | Pf apPOL inh
COc1ccc(CCNC(=O)Cc2ccc(OC)c(OC)c2)cc1OC | . | -2
CC(=O)Nc1ccc(C(=O)N2CCc3cn(CC(C)C)c4cccc(c34)C2)cc1 | 72* | -1
COc1ccc(NC(=O)CN(c2ccc(Cl)cc2C)S(C)(=O)=O)c(OC)c1 | 6 | -6
C=CCN(c1ccccc1)S(=O)(=O)c1ccc2[nH]cc(C(=O)NCCCC)c(=O)c2c1 | 32 | -5
COc1c(I)cc(Cl)c2cccnc12 | . | -4
CC1c2cccn2CCN1C(=O)Nc1cccc(C(F)(F)F)c1 (stereo unspecified) | 21 | -3
COC(CNC(=O)c1ccc(N2CCc3ccccc32)c([N+](=O)[O-])c1)OC | 58* | -4
Cc1ccc(C2CC(c3ccc(F)c(Br)c3)n3nnnc3N2)cc1 (stereo unspecified) | 61* | -6
CCC(C)NC(=O)c1ccc(N(Cc2ccccc2Cl)S(C)(=O)=O)cc1 (stereo unspecified) | 4 | 11
CC(=O)Nc1ccc(S(=O)(=O)NCCCNc2ccc([N+](=O)[O-])cc2Cl)cc1 | 11 | -6
O=C(NCC(O)(c1ccccc1)C(F)(F)F)c1ccccc1Cl (stereo unspecified) | -15 | -6
CC12CC(NC(=O)N1c1cccc(C(=O)O)c1)c1ccccc1O2 (stereo unspecified) | -12 | 0
Cc1cccc(NC(=O)C2C(c3ccccc3)C2(Cl)Cl)c1C (stereo unspecified) | -9 | 67*
Cc1nn(CCCC(=O)Nc2cccc(O)c2)c(C)c1[N+](=O)[O-] | 5 | 0
CC(=O)c1cccc(NS(=O)(=O)c2ccc3[nH]c4c(c3c2)CCCC4)c1 | 84* | 0
NS(=O)(=O)c1cc2c3c(c1)C1C=CCC1C(c1ccc([N+](=O)[O-])cc1)N3CC1CC=CC21 (stereo unspecified) | 63* | -8
